Test results as given in PubChem BioAssay (EPA / NIEHS).
The source made the active and inactive calls. Rule for the calls: active = hit-call score of the fitted dose curve at least 0.9, where 1 is the maximum; inactive = score below 0.9.

Experiments:
[1] = ATG_EGR_CIS: Attagene CIS-FACTORIAL HepG2 Assay for human Early Growth Response 1 (EGR1) (AID 2282938); conditions: HepG2 Attagene CIS-FACTORIAL EGR reporter mRNA; actives raise or lower the signal
How it was run: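 Read-out: fluorescent reporter-mRNA fragments resolved by capillary electrophoresis after RT-PCR, 24 h post-dose in transiently transfected HepG2. Endogenous transcription-factor activity reported via cis-element-regulated reporter units; gain or loss fitted relative to DMSO.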

[2] = ATG_M_19_CIS: Attagene CIS-FACTORIAL HepG2 Assay for M19 Transcription Factor (Internal Marker) (AID 2282939); conditions: HepG2 Attagene CIS-FACTORIAL M19 internal marker reporter; actives raise or lower the signal
How it was run: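 HepG2 cells transiently transfected with cis-regulated multiplexed reporter units, dosed 24 h. Reporter mRNA quantified by RT-PCR and capillary electrophoresis; internal background marker fitted bidirectionally versus DMSO.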

[3] = ATG_ERE_CIS: Attagene CIS-FACTORIAL HepG2 Assay for Estrogen Response Element (ERE) (AID 2282940); conditions: HepG2 ERE cis-reporter, Attagene RNA transcript; actives raise or lower the signal
How it was run: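 HepG2 cells transiently transfected with multiplexed cis-element reporter units, measuring endogenous transcription factor activity; ERE reporter mRNA quantified after 24 h exposure by RT-PCR, fluorescent labelling, HpaI digestion and capillary electrophoresis. Bidirectional change versus DMSO.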

[4] = ATG_Ets_CIS: Attagene CIS-FACTORIAL HepG2 Assay for human Erythroblast Transformation Specific (ETS) (AID 2282941); conditions: HepG2 ETS cis-reporter transcription; AC50: actives raise or lower the signal unless noted; outcome: actives raise or lower the signal unless noted
How it was run: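 Bidirectional fit versus DMSO of reporter mRNA signal, detected by RT-PCR and capillary electrophoresis in HepG2 cells transiently transfected with cis-element reporters and dosed 24 h.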

[5] = biological target: Hepatocyte nuclear factor 3-beta (Homo sapiens) (UniProt Q9Y261); test: ATG_FoxA2_CIS: Attagene CIS-FACTORIAL HepG2 Assay for human Forkhead box A2 (FOXA2) (AID 2282942); conditions: HepG2 cis-reporter transcription factor activity, 24 h; actives raise or lower the signal
Hepatocyte nuclear factor 3-beta (Homo sapiens), sequence (Q9Y261 whole entry, looked up): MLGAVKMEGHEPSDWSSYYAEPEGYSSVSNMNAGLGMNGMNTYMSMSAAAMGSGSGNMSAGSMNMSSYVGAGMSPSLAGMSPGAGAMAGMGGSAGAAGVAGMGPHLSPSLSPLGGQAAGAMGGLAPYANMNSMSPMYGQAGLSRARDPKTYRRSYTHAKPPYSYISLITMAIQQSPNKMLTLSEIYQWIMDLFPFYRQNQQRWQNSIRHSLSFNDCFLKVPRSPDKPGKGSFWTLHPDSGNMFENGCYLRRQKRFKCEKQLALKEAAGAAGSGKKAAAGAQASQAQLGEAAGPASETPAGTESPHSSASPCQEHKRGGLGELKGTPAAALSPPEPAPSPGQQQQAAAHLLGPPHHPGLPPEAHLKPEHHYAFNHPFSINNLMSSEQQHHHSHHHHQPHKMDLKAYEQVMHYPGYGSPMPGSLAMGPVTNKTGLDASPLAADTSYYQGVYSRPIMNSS
How it was run: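 Readout: fluorescent reporter transcripts resolved by capillary electrophoresis after RT-PCR. Transiently transfected HepG2, 24 h compound exposure, endogenous TF activity at cis promoter elements. Gain or loss of signal fitted relative to DMSO.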

[6] = ATG_FoxO_CIS: Attagene CIS-FACTORIAL HepG2 Assay for human Forkhead box O (FoxO) (AID 2282943); conditions: HepG2 Attagene cis-reporter, FoxO element, mRNA; actives raise or lower the signal
How it was run: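 HepG2, transient MRTU transfection (cis element, endogenous TFs). Dose 24 h. TriZol RNA → oligo(dT) RT → PCR → 6-FAM primer extension → HpaI cut → CE. Gain/loss vs DMSO.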

[7] = ATG_GATA_CIS: Attagene CIS-FACTORIAL HepG2 Assay for human GATA Binding Protein (AID 2282944); conditions: HepG2 GATA cis-element reporter, Attagene multiplex mRNA; actives raise or lower the signal
How it was run: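 HepG2 cells transiently transfected with multiplexed cis-element reporter units measure endogenous GATA activity; after 24 h compound exposure, reporter mRNA quantified by RT-PCR and capillary electrophoresis. Changes fitted in both directions vs DMSO.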

[8] = ATG_GLI_CIS: Attagene CIS-FACTORIAL HepG2 Assay for human Zinc Finger Protein GLI1 (AID 2282945); conditions: HepG2, Attagene cis-factorial reporter mRNA, GLI element; actives raise or lower the signal
How it was run: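 Bidirectional curve fits relative to DMSO, using reporter mRNA levels from RT-PCR plus capillary electrophoresis. Cells were HepG2 transiently carrying cis-regulated reporter constructs, harvested 24 h after dosing.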

[9] = ATG_GRE_CIS: Attagene CIS-FACTORIAL HepG2 Assay for human Glucocorticoid Response Elements (GRE) (AID 2282947); conditions: HepG2 GRE cis-reporter, Attagene multiplex mRNA; AC50: actives raise or lower the signal unless noted; outcome: actives raise or lower the signal unless noted
How it was run: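 Reporter transcripts read by RT-PCR with capillary electrophoresis fluorescence after a 24 h chemical exposure of HepG2 cells transiently transfected with multiple cis-element reporter units. Gain or loss fitted against DMSO.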

[10] = ATG_M_32_CIS: Attagene CIS-FACTORIAL HepG2 Assay for M32 Transcription Factor (Internal Marker) (AID 2282949); conditions: HepG2 Attagene cis-factorial M32 reporter, mRNA; actives raise or lower the signal;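 note: background control marker of the multiplexed CIS panel rather than a real target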
How it was run: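 HepG2 human liver cells transiently transfected with cis-promoter-driven multiple reporter transcription units, dosed 24 h. Reporter mRNA quantified by RT-PCR, FAM-labelled primer extension, HpaI digest and capillary electrophoresis; bidirectional fit versus DMSO baseline.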

[11] = ATG_M_06_CIS: Attagene CIS-FACTORIAL HepG2 Assay for M06 Transcription Factor (Internal Marker) (AID 2282950); conditions: HepG2 Attagene CIS-FACTORIAL M06 internal marker reporter; actives raise or lower the signal
How it was run: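 Internal background marker within multiplexed cis-reporter HepG2 system. Cells transiently transfected, dosed 24 h; reporter mRNA measured by RT-PCR, HpaI digestion and capillary electrophoresis. Bidirectional fit relative to DMSO.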

[12] = biological target: Hypoxia-inducible factor 1-alpha (Homo sapiens) (UniProt Q16665); test: ATG_HIF1a_CIS: Attagene CIS-FACTORIAL HepG2 Assay for human Hypoxia Inducible Factor 1 (HIF1A) (AID 2282951); conditions: HepG2 Attagene cis-factorial HIF1a reporter transcription; actives raise or lower the signal
Hypoxia-inducible factor 1-alpha (Homo sapiens), sequence (Q16665 whole entry, looked up): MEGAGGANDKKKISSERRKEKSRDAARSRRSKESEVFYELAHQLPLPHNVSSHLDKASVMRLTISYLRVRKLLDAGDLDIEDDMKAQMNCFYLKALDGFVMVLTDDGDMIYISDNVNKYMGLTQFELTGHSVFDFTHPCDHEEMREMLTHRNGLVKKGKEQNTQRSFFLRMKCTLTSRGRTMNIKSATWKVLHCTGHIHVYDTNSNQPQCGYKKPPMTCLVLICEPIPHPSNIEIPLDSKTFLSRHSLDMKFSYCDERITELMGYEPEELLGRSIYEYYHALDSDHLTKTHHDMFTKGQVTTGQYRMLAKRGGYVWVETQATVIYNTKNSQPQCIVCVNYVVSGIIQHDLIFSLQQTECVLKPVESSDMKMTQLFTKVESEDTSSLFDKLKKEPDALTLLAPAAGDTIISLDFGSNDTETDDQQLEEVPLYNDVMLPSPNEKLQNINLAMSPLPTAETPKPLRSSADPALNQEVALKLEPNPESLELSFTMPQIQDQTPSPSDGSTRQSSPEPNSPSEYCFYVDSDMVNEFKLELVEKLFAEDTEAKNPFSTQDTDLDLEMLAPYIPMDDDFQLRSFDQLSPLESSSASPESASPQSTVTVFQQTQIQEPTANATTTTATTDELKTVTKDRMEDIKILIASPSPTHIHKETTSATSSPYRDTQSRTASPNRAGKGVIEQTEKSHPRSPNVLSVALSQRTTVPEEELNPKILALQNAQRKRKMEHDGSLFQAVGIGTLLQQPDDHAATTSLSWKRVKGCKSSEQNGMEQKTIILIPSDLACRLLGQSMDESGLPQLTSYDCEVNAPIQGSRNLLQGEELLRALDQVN
How it was run: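 RT-PCR/capillary electrophoresis fluorescence readout of reporter transcripts from endogenous-TF-driven cis elements in transfected HepG2 cells, 24 h exposure; activity fitted in both directions against DMSO controls.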

[13] = biological target: Heat shock factor protein 1 (Homo sapiens) (UniProt Q00613); test: ATG_HSE_CIS: Attagene CIS-FACTORIAL HepG2 Assay for human Heat Shock Transcription Factor 1 (HSE) (AID 2282953); conditions: HepG2 HSE cis-reporter, Attagene RNA transcription; actives raise or lower the signal
Heat shock factor protein 1 (Homo sapiens), sequence (Q00613 whole entry, looked up): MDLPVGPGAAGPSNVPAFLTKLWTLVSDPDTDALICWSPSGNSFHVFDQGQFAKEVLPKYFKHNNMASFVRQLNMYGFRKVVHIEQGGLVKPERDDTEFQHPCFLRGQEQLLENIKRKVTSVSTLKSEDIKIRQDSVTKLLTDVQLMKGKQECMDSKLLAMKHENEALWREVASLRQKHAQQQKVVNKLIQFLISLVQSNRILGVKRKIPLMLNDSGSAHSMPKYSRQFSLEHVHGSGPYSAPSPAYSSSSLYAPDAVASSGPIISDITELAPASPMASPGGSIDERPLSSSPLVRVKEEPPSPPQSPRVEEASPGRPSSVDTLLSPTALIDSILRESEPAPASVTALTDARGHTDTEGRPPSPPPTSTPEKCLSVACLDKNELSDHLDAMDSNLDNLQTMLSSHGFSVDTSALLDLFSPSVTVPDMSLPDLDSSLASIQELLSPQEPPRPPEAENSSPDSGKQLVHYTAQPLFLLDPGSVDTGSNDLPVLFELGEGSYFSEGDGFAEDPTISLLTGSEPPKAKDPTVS
How it was run: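 HepG2 cells transfected with cis-promoter reporter units sensing endogenous transcription factor activity; reporter mRNA quantified 24 h post-dose by RT-PCR and capillary electrophoresis of 6-FAM-labelled products. Bidirectional fitting against DMSO.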

[14] = ATG_MRE_CIS: Attagene CIS-FACTORIAL HepG2 Assay for human Metal Responsive Element (MRE) (AID 2282954); conditions: HepG2 MRE cis-reporter transcription, Attagene multiplex; actives raise or lower the signal
How it was run: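 Endogenous MRE-dependent transcription read as reporter mRNA in transiently transfected human HepG2 cells at 24 h. RNA reverse-transcribed, PCR-amplified, labelled and resolved by capillary electrophoresis; gain or loss relative to DMSO.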

[15] = ATG_PBREM_CIS: Attagene CIS-FACTORIAL HepG2 Assay for human Phenobarbital-responsive Enhancer Module (PBREM) (AID 2282955); conditions: HepG2 PBREM cis-reporter, Attagene multiplexed transcription; actives raise or lower the signal
How it was run: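 Reporter mRNA read by RT-PCR, 6-FAM primer extension, HpaI digestion and capillary electrophoresis. Transfected HepG2 cells, 24 h compound exposure. Gain or loss of signal fitted bidirectionally relative to DMSO baseline.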

[16] = biological target: Paired box protein Pax-6 (Homo sapiens) (UniProt P26367); test: ATG_Pax6_CIS: Attagene CIS-FACTORIAL HepG2 Assay for human Paired Box 6 (PAX6) (AID 2282956); conditions: HepG2 CIS-FACTORIAL PAX6 reporter transcription, RNA readout; actives raise or lower the signal
Paired box protein Pax-6 (Homo sapiens), sequence (P26367 whole entry, looked up): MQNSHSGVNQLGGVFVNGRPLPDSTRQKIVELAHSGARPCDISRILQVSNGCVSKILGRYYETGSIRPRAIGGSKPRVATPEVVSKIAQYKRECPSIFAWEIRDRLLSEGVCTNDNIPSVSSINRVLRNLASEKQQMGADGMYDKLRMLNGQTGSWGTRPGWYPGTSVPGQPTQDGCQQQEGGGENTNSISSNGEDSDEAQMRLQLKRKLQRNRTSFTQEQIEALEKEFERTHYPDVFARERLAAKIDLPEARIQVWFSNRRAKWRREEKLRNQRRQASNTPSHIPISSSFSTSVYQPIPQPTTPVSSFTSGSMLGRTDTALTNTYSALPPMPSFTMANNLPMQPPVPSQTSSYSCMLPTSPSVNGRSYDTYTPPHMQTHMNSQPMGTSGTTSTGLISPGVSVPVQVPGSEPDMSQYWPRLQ
How it was run: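 DMSO-referenced bidirectional fits of reporter mRNA fluorescence; HepG2 with transient cis-promoter MRTUs, 24 h post-dose, RT-PCR plus capillary electrophoresis detection.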

[17] = ATG_PXRE_CIS: Attagene CIS-FACTORIAL HepG2 Assay for human Pregnane X Receptor Element (PXRE) (AID 2282957); conditions: HepG2 Attagene CIS-FACTORIAL PXRE reporter, mRNA; actives raise or lower the signal
How it was run: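 Bidirectional activity, baselined to DMSO, derived from reporter mRNA fluorescence (RT-PCR plus capillary electrophoresis) in HepG2 cells bearing cis-promoter reporter units, 24 h exposure.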

[18] = ATG_ISRE_CIS: Attagene CIS-FACTORIAL HepG2 Assay for human Interferon Regulatory Factor 1 (IRF1) binding to an Interferon-Stimulated Response Element (ISRE) (AID 2282948); conditions: HepG2 ISRE cis-reporter (Attagene), mRNA transcription readout; actives raise or lower the signal
How it was run: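 Uses HepG2 liver cells transfected with cis-regulated reporters and measures mRNA 24 h post-dosing through RT-PCR, primer-extension labelling and capillary electrophoresis, with DMSO as negative control.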

[19] = biological target: Hepatocyte nuclear factor 6 (Homo sapiens) (UniProt Q9UBC0); test: ATG_HNF6_CIS: Attagene CIS-FACTORIAL HepG2 Assay for human Hepatocyte Nuclear Factor 6 (HNF6) (AID 2282952); conditions: HepG2 Attagene cis-factorial HNF6 reporter transcription; actives raise or lower the signal
Hepatocyte nuclear factor 6 (Homo sapiens), sequence (Q9UBC0 whole entry, looked up, the tested form may be a part): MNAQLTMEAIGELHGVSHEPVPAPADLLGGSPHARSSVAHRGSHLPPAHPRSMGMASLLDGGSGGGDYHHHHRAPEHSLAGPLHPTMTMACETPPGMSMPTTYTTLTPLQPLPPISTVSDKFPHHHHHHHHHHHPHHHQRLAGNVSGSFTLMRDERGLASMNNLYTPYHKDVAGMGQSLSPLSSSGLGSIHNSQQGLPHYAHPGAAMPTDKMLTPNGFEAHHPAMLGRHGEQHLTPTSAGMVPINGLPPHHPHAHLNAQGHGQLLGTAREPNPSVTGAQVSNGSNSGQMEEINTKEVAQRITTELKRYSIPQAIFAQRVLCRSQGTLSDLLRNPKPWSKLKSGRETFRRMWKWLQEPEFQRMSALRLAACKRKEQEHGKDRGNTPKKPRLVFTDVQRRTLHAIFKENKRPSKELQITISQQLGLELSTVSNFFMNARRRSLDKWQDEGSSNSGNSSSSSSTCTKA
How it was run: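 Twenty-four-hour chemical treatment of reporter-transfected HepG2 cells precedes RNA isolation, DNase-treated reverse transcription and PCR of reporter sequences. Labelled fragments are sized by capillary electrophoresis and fitted bidirectionally versus DMSO.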

Measured: AC50

CCCCCCCCCCCCCCCCCC[N+](C)(C)Cc1ccccc1
active: [9] 79.2 µM | [14] 7.27 µM
not listed: [18] | [19]
inactive: all other assays above

CC(C)(C)C1CCCCC1O (stereo not given)
not listed: [13]
inactive: all other assays above
